Compound activity (PubChem BioAssay)
HCV inhibitor = qHTS Assay for Inhibitors of Hepatitis C Virus (HCV) | Huh7.5.1 HCVcc-Cre infection, luciferase reporter, 44 h | 340,000 compounds, 3.4% hits | AID 651820, 2012 | Potency, µM (titrated, usually from 41.8 µM), without a hit: at the highest dose activity change, negative = inhibition, usual class: inhibitors; active means well fitted inhibition curve with a large enough effect; inconclusive means small, poorly fitted or top-dose-only effect, or another doubt; inactive means no such curve, though single readings can be large or run the other way; further: potency means the concentration at half of the fitted maximal effect
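After 44 h co-culture of compound, cells and HCVcc-Cre (~0.5 moi), substrate is added for 15 min at room temperature and luciferase measured over 15 sec. Cells were seeded at 1,000/well and pre-cultured 4 h.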
HCMV inh = qHTS Assay for inhibitors of the human cytomegalovirus (HCMV); HFF cells, HCMV-luciferase reporter, 72 h; stronger effect = lower value; activity change, negative = inhibition, % at 57.5 µM; 410,000 compounds, 4.5% hits; AID 1259415, 2018; in the data active means activity change below about -60%; inconclusive means no clear call, values can overlap the other calls; inactive means above about -39%
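Inhibition of viral replication was scored as loss of reporter luminescence in HFFs infected with HCMV-luciferase (MOI 1 PFU/cell) for 72 h; compounds tested at 2 doses, normalized to buffer and Salinomycin controls.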
VACV mCherry inh = qHTS for Stage-Specific Inhibitors of Vaccinia Orthopoxvirus: mCherry Reporter Primary qHTS | Potency, µM (doses to about 36.5 µM), inactives show at the highest dose activity change, negative = inhibition, most hits filed as inhibitors | 310,000 compounds, 0.63% hits | Vaccinia virus mCherry reporter infection, fluorescence | AID 720579, 2013; calls by dose curve; tested in A549 cells; further: potency means the concentration at half of the fitted maximal effect; nearly all actives have a fitted effect of over 35% in size
VACV Venus inh = qHTS for Stage-Specific Inhibitors of Vaccinia Orthopoxvirus: Venus Reporter Primary qHTS; Vaccinia virus Venus reporter expression, fluorescence; Potency, µM (top dose mostly 36.5 µM), for the others: at the highest dose activity change, negative = inhibition, usual class: inhibitors; 330,000 compounds, 0.46% hits; calls by dose curve; tested in A549 cells; further: potency means the concentration at half of the fitted maximal effect; nearly all actives have a fitted effect of over 30% in size
FMDV antiviral = High Throughput Screening for Foot and Mouth Disease Virus Antivirals | Potency, µM (top dose mostly 57.9 µM), for the others: at the top dose activity change, negative = inhibition, actives largely listed as inhibitors | 410,000 compounds, 1.2% hits | AID 1159524, 2015 | FMDV antiviral cell-based qHTS; calls by dose curve; tested in HEK293T cells; further: read-out not given here; potency means the concentration at half of the fitted maximal effect; nearly all actives have a fitted effect of over 45% in size
* hit, by the source's call; i = inactive; ? = inconclusive; / = no result shown; [ ] = another dose, or the depositor's remark. Shown are actives, neighbours in structure and some others; about 7.3% of the full set was active somewhere. On the % scale 0 is the no-effect control and ±100 the full control effect.

SMILES	HCV inhibitor	HCMV inh	VACV mCherry inh	VACV Venus inh	FMDV antiviral
O=C(Nc1cccc2c1CCCC2)c1ccc(Cl)c([N+](=O)[O-])c1	?	-26	3%	4%	25µM*
CC(C)COC(=O)N1CCCC1C(=O)O (stereo unspecified)	3.2µM*	7	?	0%	/
CC(=O)Nc1c(C)nn(-c2ccccc2)c1N1CCC(C(=O)Nc2ccccc2F)CC1	/	6	-11%[7.34 µM]	-11%[7.34 µM]	0%
Cc1ccc(CNC(=O)CN2C(=O)CSc3ccc(S(=O)(=O)N4CCCC4)cc32)cc1	/	-31	-4%	-3%	1%
CCOC(=O)c1cccc(Nc2ncnc3ccccc23)c1	?	3	/	?	40µM*
Cc1cc(C)c(-n2c(SCc3nc4ccccc4s3)n[nH]c2=O)c(C)c1	-10%	51	-27%	-27%	35µM*
Cc1cccc(NC(=O)NC2CCCCCCC2)c1	-8%	65	/	/	25%
CCOc1cc(CNCCO)cc(Br)c1OCc1ccccc1Cl	8.9µM*	-3	-9%[1.46 µM]	10µM*	13µM*
O=C(NC1CCCCC1)c1ccc(CSc2nc3ccncc3n2Cc2ccc(F)cc2)cc1	/	-28	?	?	?
CC(=O)Oc1ccccc1C(=O)NC(C)CCc1ccccc1 (stereo unspecified)	?	-9	-8%	-26%	25µM*
CCCCn1c(-c2csc3ccccc23)n[nH]c1=S	3%	-16	-10%	-12%	-4%
Cn1cc(Cl)cc1-c1ncc(Cc2c[nH]c(N)[n+]2C)o1	/	-12	/	/	/
COCCn1c(-c2ccccc2)csc1=Nc1cccnc1	8.9µM*	-37	i	-7%	?
COCCNC(=O)C1CCCN(C(=O)c2cc(C)nn2C(C)(C)C)CC1 (stereo unspecified)	/	-60*	2%	-1%	-7%
O=C(CCl)Nc1cn(-c2ccccc2)nc1-c1ccc(F)cc1	?	-72*	?	-20%	16µM*
Fc1ccc(Nc2cc3[nH]c(-c4ccccc4)cc3cn2)cc1	/	-6	/	/	/
CC(NC(=O)c1ccc(Cl)cc1Cl)C(c1ccccc1)N1CCOCC1 (stereo unspecified)	13%	-66*	-11%	-7%	14%
COc1ccc(S(=O)(=O)Nc2ccc(O)c3ccccc23)cc1	?	-104*	-12%	-1%	-17%
Cc1c(CN2CCC(CO)(Cc3cccc(C(F)(F)F)c3)CC2)c2ccccc2n1C	?	-99*	?	?	-26%
CCCCC(=O)N1CCN(c2nc3ccc(Cl)cc3s2)CC1	7.9µM*	?	-14%	-6%	3%
COc1cccc(S(=O)(=O)NCc2ccc(C(=O)N3CCN(Cc4ccccc4)CC3)cc2)c1	10µM*	-27	-14%	7%	-16%
CCCOc1ccc(C2C(=O)N(C3CCC(C)CC3)CC(=O)N2Cc2cccc(OC)c2)cc1OC (stereo unspecified)	/	10	-10%	-6%	-17%
CC(C)(C)OC(=O)N1CCC[C@H]1C(=O)O	30%	-38	i	-11%	-9%
CCOc1cc(CNCCCN2CCOCC2)ccc1OCC(=O)NC(C)(C)C	-10%	13	i	-14%	-7%
Fc1ccccc1CNC(=S)Nc1cccc(C(F)(F)F)c1	?	-79*	?	?	-5%
SMILES	HCV inhibitor	HCMV inh	VACV mCherry inh	VACV Venus inh	FMDV antiviral
CCOc1cccc(-c2c(C(=O)N/N=C(\C)c3ccncc3)nnn2-c2nonc2N)c1	3%	-30	-29%	-7%	-12%
c1cncc(-c2nc(-c3ccco3)cs2)c1	3%	6	-5%	-1%	37%
O=C(N/N=C/c1ccncc1)c1ccc(OCc2ccccc2)cc1	-20%	-62*	/	/	-14%
CN(c1ccc(C(=O)N2CCCCCC2)cc1)S(=O)(=O)c1ccc(Cl)cc1	/	-74*	-6%	-21%	?
O=C(NCc1ccccc1)c1ccc(S(=O)(=O)N2CCCCCC2)cc1	/	-13	-11%	-12%	-8%
CC1=C(C(=O)Nc2ccccc2)C(c2cccnc2)n2nc(SCc3ccccc3Cl)nc2N1 (stereo unspecified)	/	-2	-16%	-11%	-19%
CCCCCNC(=O)c1ccc(NS(=O)(=O)c2ccc3[nH]c(=O)[nH]c3c2)cc1	3%	-95*	i	-12%	-9%
NC(=O)c1c(Br)n(C2OC(CO)C(O)C2O)c2ncnc(N)c12 (stereo unspecified)	?	-83*	11µM*	?	-21%
Cc1ccc(C)c(C(=O)CSc2nc(-c3ccccc3)nc3c2CCCC3)c1	/	-10	5%	11%	?
O=C(CCN1C(=O)/C(=C\c2ccccc2F)SC1=S)N1CCCCC1	3%	19	/	/	-20%
CC1C/C(=C/c2ccncc2)C(=O)/C(=C/c2ccncc2)C1 (stereo unspecified)	?	-101*	/	/	10µM*
COc1cc(C(C(=O)NC2CCCCC2)N(Cc2cccs2)C(=O)Cc2c[nH]c3ccccc23)cc(OC)c1OC (stereo unspecified)	?	-79*	/	/	?
CC(C)N(c1cc(=O)nc2ccccn12)C(C)C	/	-7	/	/	/
CCN(CC)CCn1c(=N)n(CCOc2ccccc2Cl)c2ccccc21	/	-99*	?	?	?
O=C(NCCc1ccccc1)c1csc(C(O)Cc2ccc(F)cc2)n1 (stereo unspecified)	/	7	/	/	/
CSc1ccccc1-c1nnc(-c2ccccc2)o1	8.9µM*	88	/	-5%	-12%
Cc1cc(C)nc(SC2=CS(=O)(=O)c3ccccc32)n1	-33%	-6	13µM*	2µM*	?
C=CCN1C(=O)c2ccccc2Sc2ccc(C(=O)N3CCC4(CC3)OCCO4)cc21	?	-66*	/	/	-30%
COCCN1CCN(c2c3c(nc4cc(-c5cccc(F)c5)nn24)CCC3)CC1	10%	-7	/	-5%	?
O=C(CCC(=O)N/N=C/c1c[nH]c2ccccc12)NCc1ccccc1	30%	64	i	-18%	-14%
c1ccc(-c2cccc(-c3ccccc3)n2)cc1	-1%	-65*	/	/	54%
COc1cc(C(=O)NCCc2sc(-c3cccc(F)c3)nc2C)cc(OC)c1OC	/	15	34%	11%	-1%
CCOc1ccc(/C(O)=C2/C(=O)C(=O)N(c3nc(C)c(C)s3)C2c2ccco2)cc1 (stereo unspecified)	-9%	-90*	/	-12%	-1%
COc1cccc2c1C(=O)c1c(O)c3c(c(O)c1C2=O)C[C@@](O)(C(=O)CO)C[C@@H]3O[C@H]1C[C@H](N)[C@@H](O)[C@H](C)O1	?	/	139%	i	-5%
O=C(Cn1ncc2c([nH]c3ccccc32)c1=O)NCc1cccc(Cl)c1	/	4	-2%	-7%	7%
CN(c1ccc(-c2csc(NC(=O)CCCc3nc4ccccc4c(=O)[nH]3)n2)cc1)S(C)(=O)=O	/	-19	-9%	-20%	35µM*
COc1ccccc1C(=O)NCCC(=O)N1CCN(c2ccc(C(F)(F)F)cn2)CC1	?	-85*	-10%	-10%	?
